Parameters in all cases: species or system human, MV4-11 + K-562 + COLO205 + SK-N-BE2 + OVCAR-8
One experiment has as its system CDK4. To be noted: read-out: apparent Kd; compound concentrations: 100 nM and 1000 nM (sheet 'Samples'), CATDS: 0.32683838675566101; n = 1.
Another experiment deals with MAP2K2. The conditions noted are these: read-out: apparent Kd; compound concentrations: 100 nM and 1000 nM (sheet 'Samples'), CATDS: 0.35471612701675298; n = 1.
In another experiment the test system is PDGFRB. The conditions noted are these: read-out: apparent Kd, n = 1.
Another experiment concerns CDK10. To be noted: read-out: apparent Kd; compound concentrations:100 nM and 1000 nM (sheet 'Samples'); n = 1.
The subject of a further experiment is GSK3A. To be noted: read-out: apparent Kd; compound concentrations:100 nM and 1000 nM (sheet 'Samples'); n = 1.
The test system of another experiment is GSK3B. To be noted: read-out: apparent Kd; compound concentrations:100 nM and 1000 nM (sheet 'Samples'); n = 1.
The subject of another experiment is ILK. To be noted: read-out: apparent Kd; compound concentrations:100 nM and 1000 nM (sheet 'Samples'); n = 1.
The subject of a further experiment is PKN1. To be noted: read-out: apparent Kd; compound concentrations:100 nM and 1000 nM (sheet 'Samples'); n = 1.
A further experiment deals with PRKCB. To be noted: read-out: apparent Kd; compound concentrations: 100 nM and 1000 nM (sheet 'Samples'), CATDS: 0.15520106797875899; n = 1.
A further experiment concerns PRKCI. To be noted: read-out: apparent Kd; compound concentrations:100 nM and 1000 nM (sheet 'Samples'); n = 1.
The next experiment concerns RPS6KA6. The conditions noted are these: read-out: apparent Kd; compound concentrations:100 nM and 1000 nM (sheet 'Samples'); n = 1.
The next experiment concerns RPS6KB1. To be noted: read-out: apparent Kd; compound concentrations:100 nM and 1000 nM (sheet 'Samples'); n = 1.
For a further experiment, the system named is CDC42. To be noted: read-out: apparent Kd; compound concentrations: 100 nM and 1000 nM (sheet 'Samples'), CATDS: 8.3198711436125394E-2; n = 1.
The test system of a further experiment is CSNK1A1. To be noted: read-out: apparent Kd; compound concentrations: 100 nM and 1000 nM (sheet 'Samples'), CATDS: 8.7123517988238197E-2; n = 1.
Another experiment deals with CSNK1D. To be noted: read-out: apparent Kd; compound concentrations: 100 nM and 1000 nM (sheet 'Samples'), CATDS: 0.37273157205877999; n = 1.
Another experiment has as its system CSNK1E. To be noted: read-out: apparent Kd; compound concentrations: 100 nM and 1000 nM (sheet 'Samples'), CATDS: 0.16724223379061501; n = 1.
In the next experiment the test system is MAPK10. To be noted: read-out: apparent Kd; compound concentrations: 100 nM and 1000 nM (sheet 'Samples'), CATDS: 0.11305020597261101; n = 1.
Another experiment has as its system MAPK14. To be noted: read-out: apparent Kd; compound concentrations: 100 nM and 1000 nM (sheet 'Samples'), CATDS: 9.3591045937798004E-2; n = 1.
A further experiment has as its system MAPK9. The conditions noted are these: read-out: apparent Kd; compound concentrations: 100 nM and 1000 nM (sheet 'Samples'), CATDS: 8.8395799729483998E-2; n = 1.
The next experiment has as its system MAPKAPK2. To be noted: read-out: apparent Kd; compound concentrations: 100 nM and 1000 nM (sheet 'Samples'), CATDS: 0.13823017842708299; n = 1.
In another experiment the test system is RIPK2. To be noted: read-out: apparent Kd; compound concentrations: 100 nM and 1000 nM (sheet 'Samples'), CATDS: 9.29117270749487E-2; n = 1.
A further experiment has as its system CDK16. The conditions noted are these: read-out: apparent Kd; compound concentrations:100 nM and 1000 nM (sheet 'Samples'); n = 1.
The next experiment relates to CDK17. The conditions noted are these: read-out: apparent Kd; compound concentrations:100 nM and 1000 nM (sheet 'Samples'); n = 1.
The next experiment concerns CDK6. To be noted: read-out: apparent Kd; compound concentrations:100 nM and 1000 nM (sheet 'Samples'); n = 1.
The test system of the next experiment is CDK7. The conditions noted are these: read-out: apparent Kd; compound concentrations:100 nM and 1000 nM (sheet 'Samples'); n = 1.
In the next experiment the test system is CDK9. To be noted: read-out: apparent Kd; compound concentrations:100 nM and 1000 nM (sheet 'Samples'); n = 1.
The next experiment concerns CDKL5. The conditions noted are these: read-out: apparent Kd; compound concentrations:100 nM and 1000 nM (sheet 'Samples'); n = 1.
Another experiment deals with EPHB2. The conditions noted are these: read-out: apparent Kd; compound concentrations:100 nM and 1000 nM (sheet 'Samples'); n = 1.
The subject of the next experiment is ERCC2. The conditions noted are these: read-out: apparent Kd; compound concentrations:100 nM and 1000 nM (sheet 'Samples'); n = 1.
In another experiment the test system is FER. To be noted: read-out: apparent Kd; compound concentrations:100 nM and 1000 nM (sheet 'Samples'); n = 1.
The subject of another experiment is ICK. To be noted: read-out: apparent Kd; compound concentrations:100 nM and 1000 nM (sheet 'Samples'); n = 1.
The next experiment relates to MAPK7. To be noted: read-out: apparent Kd; compound concentrations:100 nM and 1000 nM (sheet 'Samples'); n = 1.
For another experiment, the system named is NQO2. To be noted: read-out: apparent Kd; compound concentrations:100 nM and 1000 nM (sheet 'Samples'); n = 1.
A further experiment concerns TNK1. The conditions noted are these: read-out: apparent Kd; compound concentrations:100 nM and 1000 nM (sheet 'Samples'); n = 1.
A further experiment relates to TNK2. The conditions noted are these: read-out: apparent Kd; compound concentrations:100 nM and 1000 nM (sheet 'Samples'); n = 1.

Where two headings read alike, the source gives them in different places.

With `COc1cc2ncn(-c3cc(OCc4ccccc4C(F)(F)F)c(C(=O)N(C)C)s3)c2cc1OC` [GSK1030062A], the potency estimated from few doses in the experiment on CDK4 was 2020 nM; with MAP2K2, 1720 nM; in the experiment with PDGFRB (compound concentrations: 100 nM and 1000 nM (sheet 'Samples'), CATDS: 0.32038670462926999) it was 2110 nM.
For `CN1C[C@@H]2Cn3c(c(C4=C(c5cn(C)c6ccccc56)C(=O)NC4=O)c4ccccc43)C[C@H]2C1.Cl` [RO0320557-001], the potency estimated from few doses was 1200 nM in the experiment with CDK10; 53.4 nM in the experiment with GSK3A; 41.5 nM in the experiment with GSK3B; 2350 nM with ILK; 2490 nM with PKN1; 20.3 nM in the experiment on PRKCB. The potency estimated from few doses was 1930 nM in the experiment on PRKCI, 386 nM with RPS6KA6 and 104 nM in the experiment on RPS6KB1.
As to `Fc1ccc(-c2nc3n(c2-c2ccncc2)CCS3)cc1` [GI98581X], the potency estimated from few doses in the experiment with CDC42 was 1530 nM; in the experiment with CSNK1A1, 1320 nM; in the experiment on CSNK1D, 87.9 nM; with CSNK1E it was 304 nM; with MAPK10 it was 666 nM; in the experiment with MAPK14 it was 1070 nM. In addition, the potency estimated from few doses was 1260 nM in the experiment with MAPK9, 435 nM in the experiment on MAPKAPK2 and 1090 nM in the experiment with RIPK2.
With `CN1CCC(C(=O)Nc2n[nH]c3nc(-c4ccc(O)cc4)c(Br)cc23)CC1.O=C(O)/C=C\C(=O)O` [SB-732881-H], the potency estimated from few doses with CDK16 is 531 nM; with CDK17, 459 nM; in the experiment on CDK6 it was 786 nM; in the experiment with CDK7 it was 732 nM; with CDK9, 234 nM; with CDKL5 it was 21 nM. In addition, the potency estimated from few doses in the experiment with EPHB2 was 1100 nM; with ERCC2 it was 985 nM; in the experiment on FER it was 1270 nM; with GSK3A it was 2.51 nM; with GSK3B it was 8.66 nM; in the experiment on ICK, 1160 nM. The potency estimated from few doses is 1760 nM in the experiment on MAPK7; 1590 nM in the experiment with NQO2; 1730 nM in the experiment on PDGFRB (compound concentrations:100 nM and 1000 nM (sheet 'Samples')); 744 nM in the experiment on TNK1; 964 nM in the experiment with TNK2.
